# Test results as given in PubChem BioAssay (NCATS).
# Inconclusive results are not listed. A number with no mark means an inactive call. Activity calls are given as the source filed them. The call rests on the fitted dose curve; in most records, active means well fitted inhibition curve with a large enough effect; inconclusive means small, poorly fitted or top-dose-only effect; inactive means no such curve, though single readings can be large or run the other way. Non-standard residues stand in square brackets, D forms with d. Residues, ends and D or L forms follow the SMILES beside them. *: point of attachment. Benzoyl(4-tBu) = CC(C)(C)c1ccc(C(=O)*)cc1; Lys(Et2) = CCN(CC)CCCC[C@H](N)C(=O)O
# Assay: BET inhibitor-based combinations targeting novel dependencies in MECOM-rearranged (r) AML: OCI-AML3 cell line (AID 2202232); further: nearly all actives have a fitted effect of over 35% in size;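 on viability (% of control): plate controls were DMSO vehicle wells for no effect and wells without cells for full effect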
# Details: CellTiter-Glo luminescence, 48 h; Potency: OCI-AML3 viability; series mostly up to 46 µM
# From the text: Ecotropic viral insertion site 1 (EVI1) is located on chromosome 3q26.2 as part of the MECOM (MDS and EVI1 complex) locus. Under normal hematopoiesis, EVI1 is a regulator of hematopoietic stem cell maintenance and self-renewal and EVI1 levels decrease as the cells differentiate. In approximately 5-10% of de novo acute myeloid leukemia (AML) EVI1 is aberrantly expressed, including Chromosomal inv(3)(q21;q26.2) or t(3;3)(q21;q26.2) alterations (MECOM-r) that account for about 50% of AML with EVI1 overexpression 31. AMLs with high levels of EVI1 have a poor prognosis and an overall survival time averaging between 10-14 months. EVI1 overexpression confers resistance in leukemia cells, highlighting the need to develop new targeted therapies for EVI1 overexpressing AMLs.
# Here, we performed an unbiased chemical drug screening by evaluating the single agent activity of a collection of 2,480 oncology-focused, approved and investigational drugs (NCATS Mechanism Interrogation Plates, MIPE v5.0) against a panel of seven AML cell lines. These included four MECOM-r cell-lines (AML-191, AML-194, UCSD-AML1 and HNT-34) and three non-MECOM-r AMLs (MV4-11, OCI-AML3 and SET-2). Exploiting the mechanistic redundancy built in the library, we identified target-level sensitivities in MECOM-r AML cells and relative activity as compared to other AML subtypes.
# A collection of 2480 mechanistically annotated dugs (MIPE v5.0) was used to screen four 3q26.2 rearranged AML cell lines and three non-3q26.2 rearranged AML cell lines. This library purposely exploits redundancy by including multiple inhibitors of key onco-targets, while simultaneously encompassing mechanistic diversity, targeting more than 800 distinct mechanisms of action. Briefly, cells were seeded in 5 uL of growth media using a Multidrop Combi dispenser into 1536 well white polystyrene tissue culture treated plates (Corning) at a density of 500cells/well. For each cell-line, for each of the 2480 drugs in MIPE v5.0 library, an 11-point dose curve was generated via a 1536 pin-tool. Plates were incubated for 48 hr at standard incubator conditions, covered by a stainless steel gasketed lid to prevent evaporation. Cell viability was determined by luminescence based, Cell Titer Glo assay (Promega). In detail, 3 uL of Cell Titer Glo were added to each well and plates were incubated at room temperature for 15 min with a stainless-steel lid in place. Luminescence readings were taken using a Viewlux (PerkinElmer) with a 2 s exposure time per plate. Compound dose-response curves were normalized to DMSO and empty well controls on each plate. Quantitative drug activity data from dose-response curves was determined utilizing area Under the Curve (AUC) and Z-transformed AUC (Z-AUC, a mean-centering transformation applied to each individual cell-line screened).
# Potency means the concentration at half of the fitted maximal effect.
SMILES,Potency,viability (% of control)
O=C(C1CC1)N1CC[C@@H](Cn2c(-c3ccc(-c4ccc5occc5c4)cc3)nc3cnccc32)C1,10.5 µM (active),–
O=C(O)/C(S)=C/c1ccc(I)cc1,inactive,–
COc1ccc(S(=O)(=O)N[C@@H](CNc2nc(C)nc(N3CCC(c4ccc5c(n4)NCCC5)CC3)c2C)C(=O)O)cc1,inactive,–
CN1CCC(c2c(O)cc(O)c3c(=O)cc(-c4ccccc4Cl)oc23)C1CO (stereo not given),0.742 µM (active),–
C[C@@H]1Cc2c([nH]c3ccccc23)[C@@H](c2c(F)cc(/C=C/C(=O)O)cc2F)N1CC(C)(C)F,inactive,–
NC(=O)c1cc(F)cc2c1C(=O)N(C1CCN(C3CCC(F)(F)CC3)CC1)C2,inactive,–
COc1ccccc1-c1cccc(-c2c(O)c3cc(C#N)c(Cl)cc3[nH]c2=O)c1,inactive,–
Cc1cc(OCCCc2c3n(c4c(-c5c(C)nn(C)c5C)c(Cl)ccc24)[C@H](C)CN(c2cn(C)c4ccc(C(=O)O)cc24)C3=O)cc(C)c1Cl,2.63 µM (active),–
Cc1cc(O)cc2c1[C@]1(C)CC[C@H]3C(C)(C)CCC[C@]3(C)[C@H]1C2,–,14.4% [at 5.12 µM]
CN(C(=O)c1c(O)c2ccccc2n(C)c1=O)c1ccccc1,inactive,–
C=CC(=O)N1CC/C(=C\c2ccc(F)c([N+](=O)[O-])c2)C(=O)/C(=C/c2ccc(F)c([N+](=O)[O-])c2)C1,0.0525 µM (active),–
COc1cc2c3c(n(CCCN4CCOCC4)c(=O)c2cc1OC)-c1cc2c(cc1C3=O)OCO2,0.0332 µM (active),–
Cc1cnc(Nc2ccc(CN3CCOCC3)cc2)nc1Nc1cccc(S(=O)(=O)NC(C)(C)C)c1,2.63 µM (active),–
CCN(CC)CCCC[C@H](NC(=O)[C@H](CC(C)C)NC(=O)[C@H](C)NC(=O)[C@H](Cc1ccccc1)NC(=O)c1ccc(C(C)(C)C)cc1)C(=O)N[C@@H](CO)C(=O)OC ({Benzoyl(4-tBu)}-FAL[Lys(Et2)]S-OMe),inactive,–
CNS(=O)(=O)c1ccc2c(c1)/C(=C/c1[nH]c3c(c1CCCN1CCN(C)CC1)CCCC3)C(=O)N2,18.6 µM (active),–
CN1CCN(c2ccc3nc(-c4c(N)c5c(F)cccc5[nH]c4=O)[nH]c3c2)CC1,4.68 µM (active),–
CS[C@H]1SC[C@@H]2C(=O)N(C)[C@H](C(C)C)C(=O)OC[C@H](NC(=O)c3cnc4ccccc4n3)C(=O)N[C@H](C)C(=O)N(C)[C@H]1C(=O)N(C)[C@H](C(C)C)C(=O)OC[C@H](NC(=O)c1cnc3ccccc3n1)C(=O)N[C@H](C)C(=O)N2C,0.0047 µM (active),–
CN1C(=O)[C@@H](NC(=O)c2cc(Cc3ccccc3)on2)COc2ccccc21,inactive,–
Cc1ccc(NS(=O)(=O)c2cccc(C#N)c2)c2[nH]cc(C#N)c12,1.18 µM (active),–
N#Cc1c(N)nc(N)nc1N[C@H](c1nc2c(F)ccc(Cl)c2c(=O)n1-c1cccnc1)C1CC1,6.61 µM (active),–

SMILES,Potency,viability (% of control)
CC(c1cc2ccccc2s1)N(O)C(N)=O (stereo not given),inactive,–
C[C@H](CCC(=O)O)[C@H]1CC[C@H]2[C@@H]3[C@H](O)C[C@@H]4C[C@H](O)CC[C@]4(C)[C@H]3CC[C@]12C,inactive,–
O=C(NO)c1ccc(C2=Nc3ccccc3Oc3ccccc32)cc1,5.25 µM (active),–
Cc1c(CN2CCC(Nc3ncnc4sc(CC(F)(F)F)cc34)CC2)ccc2c1cc(C#N)n2Cc1cn[nH]c1,13.2 µM (active),–
O=C1CC(c2c[nH]c3ccc(F)cc23)C(=O)N1 (stereo not given),inactive,–
NC(=S)N/N=C/c1ncccc1N,5.25 µM (active),–
Cc1nc2ccc(CN(C)c3ccc(C(=O)N[C@@H](CCC(=O)O)C(=O)O)s3)cc2c(=O)[nH]1,0.0468 µM (active),–
N#Cc1ccc(-c2c(-c3ncn[nH]3)sc(N3CCOCC3)c2C#N)c(F)c1,5.9 µM (active),–
O=C(/C=C\n1cnc(-c2cc(C(F)(F)F)cc(C(F)(F)F)c2)n1)N1CC(F)(F)C1,2.63 µM (active),–
CCCC1(CCC)CCC2(CCN(CCCN(CC)CC)C2)CC1,7.42 µM (active),–
CCCc1cc(C)[nH]c(=O)c1CNC(=O)c1cc(-c2ccc(N3CCN(C(C)C)CC3)nc2)cc2c1cnn2C(C)C,18.6 µM (active),–
C=CC(=O)N1CCc2ccc(-n3c(=O)ccc4cnc5ccc(-c6cnn(C)c6)cc5c43)cc21,0.363 µM (active),–
COc1ccc2c(c1)CC[C@@H]1[C@@H]2CC[C@]2(C)[C@@H](NCCCCCCN3C(=O)C=CC3=O)CC[C@@H]12,inactive,–
COC(=O)C1=C(C)NC(c2ncc(F)cc2F)=N[C@@H]1c1ccc(F)cc1Cl,inactive,–
CC(C)c1c(-c2ccccc2)nc2c(C#N)c[nH]n2c1=O,inactive,–
CC(/C=C/C(=O)NO)=C\[C@@H](C)C(=O)c1ccc(N(C)C)cc1,0.662 µM (active),–
Cn1cc(C[C@@H](N)C(=O)O)c2ccccc21,–,111% [at 8.46 µM]
CC[C@H](CC[C@@H](C)[C@H]1CC[C@H]2[C@@H]3CC=C4C[C@@H](O)CC[C@]4(C)[C@H]3CC[C@]12C)C(C)C,inactive,–
CCN[C@H]1C[C@H](C)S(=O)(=O)c2sc(S(N)(=O)=O)cc21,inactive,–
C[C@H](NC(=O)/C(C#N)=C/c1cccc(Br)n1)c1ccccc1,4.68 µM (active),–
